Measured values reported in PubChem BioAssay (NCI).
Several values for one entry are separate records, joined by “and”; a condition that tells them apart may be missing. Equal values may be shown once. Compounds without any hit were thinned out: in the full panel of roughly 83,000, 20% have a hit.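 Values shown are percent growth following 48 h exposure of cells in 96-well plates to a single concentration of compound; below 10 was considered active.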 Activity calls are given as the source filed them.

Tested on: HL-60(TB) leukemia
Assay: NCI-60 one-dose screen, 48 h (100 = growth as untreated, 0 = no growth, -100 = all killed)
Conditions: 10 µM unless noted

SMILES	growth
C=C1C(=O)O[C@H]2[C@H]1CC/C(COC(=O)NCCc1ccc(OC)cc1)=C\CC[C@@]1(C)O[C@@H]21	-22% (active)
O=C(Nc1cccc(Cl)c1)c1cc(Cl)ccc1O	-32.4% (active)
CN(C)C1CCN(Cc2ccc(NC(=O)c3cncc(C#Cc4cnc(N)c5ncccc45)c3)cc2C(F)(F)F)CC1	73.6% (inactive)
CC(C)N1CCN(Cc2ccc3c(NNC(=O)c4ccccc4)nc4cc(F)ccc4n23)CC1	8.42% (active)
CCOC(=O)Nc1ccc(-c2nc(-c3cccc(OC)c3)c(-c3ccnc(Br)c3)[nH]2)cc1	-18.7% (active)
COc1ccc(C2NC(=O)Nc3ccccc32)c(OC)c1 (stereo not given)	93.2% (inactive)
CC1(C(=O)O)NC(C(=O)O)Cc2c1[nH]c1ccccc21 (stereo not given)	99.8% (inactive)
CCCCCCCCCCCCCCNc1nc(CO)ncc1-c1ccc(C(F)(F)F)cc1	99.1% (inactive)
COc1ccccc1/C=C/C(=O)/C=C/c1ccccc1O	-5.37% (active)
COC(=O)/C(=C\c1c(-c2ccccc2)[nH]c2ccccc12)S(C)(=O)=O	1.54% (active)
COc1cc(-c2cc(-c3cc4c([nH]c5ccccc54)c(-c4cc(OC)c(OC)c(OC)c4)n3)cc(-c3ccccc3)n2)cc(OC)c1OC	30.9% (inactive)
Cc1c(-c2noc(-c3ccc([N+](=O)[O-])cc3)n2)no[n+]1[O-]	102% (inactive)
COc1ccc2nc(Cl)cc(C)c2c1	89.3% (inactive) and 9.88% (active)
COC(=O)/C=C1/SC(=Nc2cccc(OC)c2)N(CCc2c[nH]c3ccc(O)cc23)C1=O	59.8% (inactive)
O=C(/C=C/c1ccc[nH]1)c1ccc(-n2ccc(C(F)(F)F)n2)cc1	-18.4% (active)
Brc1c2c(c(Br)c3ccccc13)CCCC2	91.4% (inactive)
CCN1Cc2c(/C=C/c3ccccc3)nc3ccc(OC)cc3c2N(c2cccc(Cl)c2)C1	23.6% (inactive)
COc1ccc(-c2nn(-c3ccccc3)cc2/C=C2/SC(=S)N(C)C2=O)cc1	95.8% (inactive)
CC(C)c1cc(N=O)cc(C(C)C)c1O	93% (inactive)
N#Cc1c(-c2ccc(O)cc2)c2c(N)nn(-c3ccccc3)c2[nH]c1=O	102% (inactive)

SMILES	growth
Cc1cccc(/C=C\C(=O)c2ccccc2)c1	98.8% (inactive) and 58.7% (inactive)
CC(C)(C)Nc1c(-c2cccs2)nc2ncccn12	66.6% (inactive)
Cn1c(I)c(C#C[Si](C)(C)C)c(=O)n(C(=O)c2ccccc2)c1=O	-59% (active)
Cc1c(C2=NNC(c3ccc4c(c3)OCO4)C2)[n+]([O-])c2ccccc2[n+]1[O-] (stereo not given)	90.5% (inactive)
Oc1ccc(CCn2c(O)c(/C=C3\CN=c4ccccc4=N3)sc2=S)cc1	19.5% (inactive)
Fc1cc(C2=NNC(c3ccc[nH]3)C2)ccc1-n1ccc(C(F)(F)F)n1 (stereo not given)	55.3% (inactive)
Nc1n[nH]c2ccc([C@@H]3Nc4cc5c(cc4[C@H]4C6CCC(C6)[C@@H]34)C(=O)NC5)cc12 (stereo not given in full)	-39.2% (active)
CCOC(=O)c1sc(-c2ccc(OS(=O)(=O)c3ccc(Br)s3)c(C=O)c2)nc1C	20% (inactive)
Nc1[nH]n2cc(-c3ccccc3)nc2c1N=Nc1ccc(S(N)(=O)=O)cc1	27.9% (inactive)
COc1cc(NCCCCC(C)N)c2nccc(C)c2c1 (stereo not given)	96.7% (inactive)
O=C(CCl)N(C1CCCCC1)C1CCCCC1	104% (inactive)
N#C/C(=C\c1ccc(-c2ccc(Br)cc2)o1)c1nc(-c2ccco2)cs1	89.3% (inactive)
O=C1C=CC(=O)N1c1ccccn1	55.7% (inactive)
COc1ccccc1P(c1ccccc1OC)c1ccccc1OC	101% (inactive)
CCOC(=O)C1CCCN1C(=O)C1(NC(C)=O)CCCC1 (stereo not given)	98.4% (inactive)
CN(C)c1ccc(/C=N/n2c(-c3cc(F)c(Cl)cc3Cl)nn(CN3CCOCC3)c2=S)cc1	101% (inactive)
CCN1C(=O)N(CC)C2C1NN=c1s/c(=C3\C(=O)N(C(C)C)c4ccccc43)c(=O)n12 (stereo not given)	-22.6% (active)
CC(=O)C(CO)C(=O)Nc1ccccc1 (stereo not given)	100% (inactive)
CCN(CC)c1ccc2c(c1)Oc1nc(N)c(C#N)c(N)c1C2Sc1ccc(SC)cc1 (stereo not given)	-31.7% (active)
COc1cccc(NC(=O)Cn2cc(CN3CCN(c4ccnc5cc(Cl)ccc45)CC3)nn2)c1	124% (inactive)
